Test results reported in the supplement of paper PMC5662767.
Structures can show the parent of a compound that is named as a salt.

System: Drosophila S2 cl14 SmoIP sensor cells
Experiment: normalized SmoIP GFP fluorescence (untreated unstimulated = 0%, untreated Hh-stimulated = 100%); higher = more Smo activation sensor fluorescence
Settings: compound concentration: 2 uM, 24 h
[1] = stimulation: Hh conditioned medium (+Hh)
[2] = stimulation: mock conditioned medium (-Hh)
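Also: flow cytometry read-out as median GFP intensity of gated cells, compounds added 30 min before Hh-conditioned or mock medium, mock-treated cells serving as unstimulated baseline.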

Row | SMILES | normalized SmoIP GFP fluorescence [1] | normalized SmoIP GFP fluorescence [2]
1 | O=C(O)c1ccc(Nc2ncc3c(n2)-c2ccc(Cl)cc2C(c2c(F)cccc2F)=NC3)cc1 | 271% | 46.7%
2 | CC(C)NCC(O)c1ccc(O)c(O)c1 (configuration not stated) [Isoprenaline-hydrochloride] | 141% | -14.1%
3 | O=S(=O)(c1cccc2cnccc12)N1CCCNCC1 [Fasudil-HCl(HA-1077)] | 97% | -3.93%
4 | O=C(O)Cc1cccc(OCCCN(Cc2cccc(C(F)(F)F)c2Cl)CC(c2ccccc2)c2ccccc2)c1 | 130% | -0.116%
5 | CC(=O)/N=c1/sc(S(N)(=O)=O)nn1C [methazolamide] | 111% | -2.48%
6 | Cc1cc(C2CCCCC2)n(O)c(=O)c1 [ciclopirox-ethanolamine] | 101% | -0.264%
7 | CC(C)(C)c1ccc(C(=O)CCCN2CCC(OC(c3ccccc3)c3ccccc3)CC2)cc1 [ebastine] | 135% | 18.3%
8 | Cc1cc([C@@H](C)Nc2ccccc2C(=O)O)c2nc(N3CCOCC3)cc(=O)n2c1 | 94.8% | -5.22%
9 | Nc1nc(N)c(N=O)c(OCC2CCCCC2)n1 | 139% | 12.5%
10 | CC(C)(C)NC(=O)[C@H]1CC[C@H]2[C@@H]3CC[C@H]4NC(=O)C=C[C@]4(C)[C@H]3CC[C@]12C [Finasteride] | 77.5% | -9.32%
11 | O=C1c2ccc(Nc3ccc(F)cc3F)cc2CCc2ccc(OC[C@H](O)CO)cc21 [skepinone-l] | 101% | -4.13%
12 | Oc1ccc(Nc2nc(-c3ccc(Cl)cc3)cs2)cc1 | 113% | -0.151%
13 | Cc1ccc([C@@H]2O[C@H](CO)[C@@H](O)[C@H](O)[C@H]2O)cc1Cc1ccc(-c2ccc(F)cc2)s1 [canagliflozin] | 123% | -10.2%
14 | NC(=O)c1cccc(-c2cccc(OC(=O)NC3CCCCC3)c2)c1 | 134% | -7.15%
15 | Cn1cncc1[C@@](N)(c1ccc(Cl)cc1)c1ccc2c(c1)c(-c1cccc(Cl)c1)cc(=O)n2C | 141% | 43.9%
16 | COc1ccc(-c2ccc3c(N4CCOC[C@@H]4C)nc(N4CCOC[C@@H]4C)nc3n2)cc1CO | 61.4% | -2.96%
17 | CN(C)CCN(Cc1ccccc1)c1ccccn1 [tripelennamine-hydrochloride] | 112% | -3.9%
18 | Cc1cc(C(C)Nc2ccccc2)c2nc(N3CCOCC3)cc(=O)n2c1 (configuration not stated) | 126% | -0.265%

Row | SMILES | normalized SmoIP GFP fluorescence [1] | normalized SmoIP GFP fluorescence [2]
19 | O=c1cc(-c2ccc(O)cc2)oc2cc(O)cc(O)c12 [Apigenin] | 140% | -2.19%
20 | C=CC(=O)Nc1cccc(Nc2nc(Nc3ccc(Oc4ccnc(C(=O)NC)c4)cc3)ncc2F)c1 | 116% | -1.23%
21 | COc1cc(N2CCC(N)CC2)ccc1Nc1ncc(Cl)c(-c2c[nH]c3ccccc23)n1 | 113% | -2.48%
22 | COc1ccccc1N1CCN(CCN2C(=O)CC3(CCCC3)CC2=O)CC1 | 102% | -17.9%
23 | CN1CCN(c2ccc3nc(-c4c(N)c5c(F)cccc5[nH]c4=O)[nH]c3c2)CC1 [dovitinib] | 240% | 72.9%
24 | C[C@@H](O[C@H]1OCCN(Cc2n[nH]c(=O)[nH]2)[C@H]1c1ccc(F)cc1)c1cc(C(F)(F)F)cc(C(F)(F)F)c1 [Aprepitant] | 115% | -5.98%
25 | CCCSc1nc(N[C@@H]2C[C@H]2c2ccc(F)c(F)c2)c2nnn([C@@H]3C[C@H](OCCO)[C@@H](O)[C@H]3O)c2n1 [ticagrelor] | 113% | -3.39%
26 | NC(=O)Nc1sc(-c2ccc(F)cc2)cc1C(N)=O [tpca-1] | 106% | -3.79%
27 | COc1cc2ncnc(Oc3cccc(NC(=O)Nc4cc(C(C)(C)C(F)(F)F)on4)c3)c2cc1OC | 138% | -13.4%
28 | O=C1NC(=O)C(c2ccccc2[N+](=O)[O-])=C1Nc1ccc(O)c(Cl)c1 | 153% | -16.1%
29 | NC12CC3CC(CC(C3)C1)C2 [Amantadine-hydrochloride(Symmetrel)] | 110% | -4.08%
30 | CCc1cccc(CC)c1NC(=O)N1Cc2[nH]nc(NC(=O)c3ccc(N4CCN(C)CC4)cc3)c2C1 | 121% | 3.18%
31 | O=C(O)/C=C/c1ccc(Cn2ccnc2)cc1 [Ozagrel] | 116% | -2.46%
32 | O=C(Nc1c(Cl)cncc1Cl)c1ccc(OC(F)F)c(OCC2CC2)c1 [Roflumilast(Daxas)] | 134% | -8.23%
33 | COc1cc2nccc(Oc3ccc(NC(=O)NC4CC4)c(Cl)c3)c2cc1C(N)=O | 99.3% | 7.92%
34 | Cc1ccc2nc(NCCN)c3ncc(C)n3c2c1 | 137% | -9.4%
35 | CC(=O)O[C@]1(C(C)=O)CC[C@H]2[C@@H]3C[C@H](C)C4=CC(=O)CC[C@]4(C)[C@H]3CC[C@@]21C [Medroxyprogesterone-acetate] | 116% | -1.83%
36 | CCCS(=O)(=O)Nc1ccc(F)c(C(=O)c2c[nH]c3ncc(-c4ccc(Cl)cc4)cc23)c1F | 91.2% | 3.72%
